Bioassay records as filed in PubChem BioAssay.
Compounds with a hit are over-represented: about 11% of the library has one in this group of screens.
CBFb RUNX1 block: CBF-beta/RUNX1 interaction disruption; AlphaScreen CBFb-His/RUNX1-biotin binding, biochemical; 230,000 tested, under 10 active; Q01196+Q13951; Potency, µM (doses to about 59.8 µM), for the others: at the top dose activity, negative = inhibition, most hits filed as inhibitors; AID 1477; further: % of control where 0% means no effect
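Compounds were screened at multiple concentrations against a preformed CBF-beta(His)/RUNX1(biotin) complex (30 nM of each) for 15 min at room temperature, followed by 90 min with nickel and streptavidin beads and AlphaScreen reading.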
ALDH1A1 block: inhibitors of human aldehyde dehydrogenase 1A1 | P00352 | Purified ALDH1A1, NADH fluorescence, propionaldehyde substrate | hit rate 7.3% among 220,000 | Potency, µM (titrated, usually from 75.3 µM), for inactives: top-dose activity, negative = inhibition, usual class: inhibitors; active means well fitted inhibition curve with a large enough effect, not every such curve was filed as active; inconclusive means small, poorly fitted or top-dose-only effect, or another doubt; inactive means no such curve, though single readings can be large or run the other way;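 further: potency means the concentration at half of the fitted maximal effect; plate controls were no enzyme wells and a reference inhibitor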
Target sequence (P00352 whole entry, looked up): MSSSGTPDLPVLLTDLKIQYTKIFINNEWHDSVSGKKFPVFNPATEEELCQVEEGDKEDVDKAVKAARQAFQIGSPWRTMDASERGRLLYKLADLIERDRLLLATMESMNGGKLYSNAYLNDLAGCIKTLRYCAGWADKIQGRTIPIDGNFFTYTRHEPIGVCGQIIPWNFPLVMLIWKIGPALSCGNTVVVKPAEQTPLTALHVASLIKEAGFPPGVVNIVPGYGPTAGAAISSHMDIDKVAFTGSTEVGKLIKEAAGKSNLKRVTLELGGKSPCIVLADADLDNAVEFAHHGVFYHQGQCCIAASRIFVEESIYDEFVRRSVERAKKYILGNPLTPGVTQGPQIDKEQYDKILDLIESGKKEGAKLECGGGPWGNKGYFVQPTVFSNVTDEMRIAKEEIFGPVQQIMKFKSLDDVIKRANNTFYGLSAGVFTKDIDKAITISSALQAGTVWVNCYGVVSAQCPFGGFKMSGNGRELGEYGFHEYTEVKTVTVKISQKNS
HTT cytoprotect: cytoprotection in Huntington HTT-Q103 PC12 cell model. PC12 HTT-Q103 induced, cytoprotection, ATP luminescence, 40 h. Potency, µM (series often up to 56.4 µM), for the others: cytoprotection (ATP increase), most hits filed as activators. hit rate 0.14% among 230,000. AID 1471; further: potency means the concentration at half of the fitted maximal effect; % of control where 0% means no effect; nearly all actives have a fitted effect of over 45% in size
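ATP quantification (ATPlite) reports survival of PC12 cells in which tebufenozide, 100 nM final, switches on Htt exon 1 with 103 glutamines linked to GFP; compounds are titrated.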
HTT aggregate: inhibitors of mutant huntingtin aggregate formation in PC12 cells | Potency, µM (highest dose often 46.1 µM), without a hit: top-dose activity change, negative = inhibition, usual class: inhibitors | hit rate 1.1% among 220,000 | PC12 HttQ103-GFP aggregates, Acumen cytometry, 40 h; further: potency means the concentration at half of the fitted maximal effect; on the % scale 0 is the no-effect control and ±100 the full control effect; nearly all actives have a fitted effect of over 60% in size
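PC12 cells stably carrying ecdysone-inducible HTT exon 1 Q103–GFP were induced with tebufenozide (100 nM final) and treated with library compounds in titration. GFP aggregates in lysates were counted by laser scanning cytometry.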
PNC inhibitor: perinucleolar compartment assembly inhibition; PC3M PTB-GFP, PNC prevalence imaging, 16 h; active compounds read low; activity change (PNC), negative = inhibition, % at 10 µM; hit rate 3.1% among 140,000; AID 2417;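 active means readout at or below -70, meaning at least 70% loss of cells showing the perinucleolar compartment, a nuclear body marking cancer cells; inconclusive means readout between -30 and a set limit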;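 further: plate controls were DMSO wells for no effect and camptothecin positive control wells for full effect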
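Compounds are pinned in duplicate onto adhered PC3M cells stably expressing GFP-tagged PTB and incubated 16 h at 37 C. Cells are then fixed, nuclei stained with Hoechst, and PNC-positive cells counted.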
HPGD inh: blocks human HPGD enzyme activity; P15428; purified HPGD, NADH fluorescence kinetic, PGE2 substrate; Potency, µM, inactives show at the top dose activity change, negative = inhibition, usual class: inhibitors; hit rate 4.3% among 150,000; active means well fitted inhibition curve with a large enough effect, not every such curve was filed as active; inconclusive means small, poorly fitted or top-dose-only effect, or another doubt; inactive means no such curve, though single readings can be large or run the other way; further: potency means the concentration at half of the fitted maximal effect; on the % scale 0 is the no-effect control and ±100 the full control effect
Target sequence (P15428 whole entry, looked up): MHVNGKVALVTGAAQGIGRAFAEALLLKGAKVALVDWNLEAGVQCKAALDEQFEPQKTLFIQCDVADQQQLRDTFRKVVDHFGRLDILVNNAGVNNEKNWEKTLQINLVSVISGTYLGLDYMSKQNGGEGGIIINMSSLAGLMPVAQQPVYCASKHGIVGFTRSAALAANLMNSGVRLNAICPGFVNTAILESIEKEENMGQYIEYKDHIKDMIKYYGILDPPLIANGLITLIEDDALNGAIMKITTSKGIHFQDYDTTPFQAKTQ
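NADH formation kinetics: reaction with 30 uM PGE2 and 1 mM NAD+ (final), 20 nM enzyme, Tris-HCl pH 8 with Tween 20, after 15 min compound preincubation at room temperature. Fluorescence change, last versus first of five reads.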
An asterisk follows results filed as active; [ ] = dose if it differs, or a comment. Unless noted, the call rests on the fitted dose curve; in most records, active means well fitted curve in the direction sought with a large enough effect; inconclusive means small, poorly fitted or top-dose-only effect, or another doubt; inactive means no such curve, though single readings can be large; an effect the other way counts as inactive or inconclusive.

`COc1ccccc1N1CCN(C(=O)CCn2c(=O)[nH]c3ccccc3c2=O)CC1` gave CBFb RUNX1 block 4%, ALDH1A1 block 11%, HTT cytoprotect 13%, HTT aggregate 14%, PNC inhibitor -107* and HPGD inh -6%.
For Cc1cc(C)c(O)c(-c2cc(C(=O)Nc3ccc(S(=O)(=O)N4CCOCC4)cc3)[nH]n2)c1 the results were CBFb RUNX1 block -3%, ALDH1A1 block -16%, HTT cytoprotect -94%[0.074 µM], HTT aggregate 20µM*, PNC inhibitor -3 and HPGD inh -7%.
Cc1noc(C)c1-c1ccc2ncnc(NCc3cccc(C(F)(F)F)c3)c2c1 was read as CBFb RUNX1 block 0%.
COc1ccc(-c2nc3ccccc3c(=O)o2)cc1OC was read as CBFb RUNX1 block 0%, ALDH1A1 block inconclusive, HTT cytoprotect -41%, HTT aggregate 10%, PNC inhibitor -5 and HPGD inh inconclusive.
Screening Cc1nccn1Cc1cccc2ccccc12 returned CBFb RUNX1 block 1%, ALDH1A1 block 10%, HTT cytoprotect -8%, HTT aggregate -24%, PNC inhibitor -21 and HPGD inh -12%.
O=S(=O)(Nc1cccc2cccnc12)c1ccc(S(=O)(=O)N2CCCC2)cc1 was read as CBFb RUNX1 block -16%, ALDH1A1 block inconclusive, HTT cytoprotect 0%[10 µM], HTT aggregate 0.79µM*, PNC inhibitor 32 and HPGD inh -6%.
Screening [O-]/[N+](=C\C=C\c1ccccc1)c1ccccc1 returned CBFb RUNX1 block 0%, HTT cytoprotect -7%[10 µM] and HTT aggregate -9%[9.22 µM].
CC1(C)CC(=O)C(C(c2cccc(O)c2O)C2C(=O)CC(C)(C)CC2=O)C(=O)C1 was read as ALDH1A1 block 14%[13.5 µM], HTT cytoprotect 11%[10 µM] and HPGD inh -2%.
Cc1cc(C)nc(SCc2ccc(C(=O)N/N=C3\CCCC(=O)C3)cc2)n1 was read as CBFb RUNX1 block -18%, ALDH1A1 block 8.9µM*, HTT cytoprotect -7%[10 µM] and HTT aggregate 26%.
Screening O=C(O)COc1ccccc1C1C2C(=O)N(c3ccccc3)C(=O)C2ON1c1ccccc1 (configuration not stated) returned CBFb RUNX1 block 2%, ALDH1A1 block 25µM*, HTT cytoprotect -16%[0.074 µM], HTT aggregate 3%, PNC inhibitor 25 and HPGD inh -6%.
O=c1cc(CSc2nnnn2-c2ccccc2)nc2sccn12 was read as CBFb RUNX1 block 15%, ALDH1A1 block 13µM*, HTT cytoprotect -25%[10 µM] and HTT aggregate 6%.
Screening CCOC(=O)c1c(NC(=O)C2=C(C)NC(=S)NC2c2ccc(F)cc2F)sc(C)c1C (configuration not stated) returned CBFb RUNX1 block 3%, ALDH1A1 block 11µM*, HTT cytoprotect -22%[1.9 µM], HTT aggregate -14%, PNC inhibitor inconclusive and HPGD inh -21%.
`CC(=O)c1ccc(NC(=O)CSc2nnc(Cn3cnc4ccccc43)o2)cc1` gave CBFb RUNX1 block -4%, ALDH1A1 block -8%, HTT cytoprotect 2%[10 µM] and HTT aggregate -2%[9.22 µM].
For O=C(CCc1ccccc1)n1nc(-c2ccco2)nc1SCc1ccccc1 the results were CBFb RUNX1 block 0%, ALDH1A1 block 5%, HTT cytoprotect -52%, HTT aggregate -1%, PNC inhibitor inconclusive and HPGD inh 8.9µM*.
For O=C(c1cccc(F)c1)N1CCC2(CC1)CN(c1ncccn1)C2 the results were ALDH1A1 block inconclusive, HTT cytoprotect -2% and HPGD inh inconclusive.
Screening Cc1cccnc1-n1c(CCN2C(=O)c3ccccc3C2=O)nc2ccccc2c1=O returned CBFb RUNX1 block 0%, ALDH1A1 block 18µM*, HTT cytoprotect -11%, HTT aggregate 22%, PNC inhibitor 52 and HPGD inh -15%.
For CC(=O)c1ccc(Nc2c3ccccc3cc3occc23)cc1 the results were CBFb RUNX1 block 18%.
For Cc1sc2nc(COC(=O)c3ccc(O)cc3)[nH]c(=O)c2c1C the results were CBFb RUNX1 block 0%, HTT cytoprotect 9%[10 µM] and HTT aggregate 6%[9.22 µM].
For CCCc1cc(Nc2ccccc2OCC)n2ncnc2n1 the results were CBFb RUNX1 block 1%, ALDH1A1 block 10%, HTT cytoprotect -15%, HTT aggregate 13%, PNC inhibitor 10 and HPGD inh 7.1µM*.
Cc1ccc(NC(=S)NNc2ncc(C(F)(F)F)cc2Cl)cc1 was read as CBFb RUNX1 block -7%, ALDH1A1 block 10µM*, HTT cytoprotect 12%[10 µM], HTT aggregate -20%, PNC inhibitor inconclusive and HPGD inh -10%.
Screening COC(=O)c1cccc(-n2nnnc2SCC(=O)Nc2cc(C)on2)c1 returned CBFb RUNX1 block 2%, ALDH1A1 block 11µM*, HTT cytoprotect -5%, HTT aggregate -6% and PNC inhibitor 51.
COc1ccc(-c2cc(C3C4C=CCCC4(C)C(=O)N3Cc3ccccc3)ccc2F)cc1 (configuration not stated) was read as CBFb RUNX1 block 25%.
Screening O=C(O)CC/C=C\CC[C@H]1[C@@H](N2CCCCC2)[C@@H](O)C[C@@H]1OCc1ccc(-c2ccccc2)cc1 returned CBFb RUNX1 block -7%[21.7 µM], ALDH1A1 block 4%, HTT cytoprotect 3% and HPGD inh 2%.
Screening Cc1cccc(N/N=C/c2ccccc2O)c1 returned CBFb RUNX1 block -2%, ALDH1A1 block 25µM*, HTT cytoprotect 27%[10 µM], HTT aggregate 5%, PNC inhibitor 12 and HPGD inh inconclusive.
CC(C)(C)SCCNC(=O)/C=C/c1cccc([N+](=O)[O-])c1 was read as CBFb RUNX1 block -4%, ALDH1A1 block 14µM*, HTT cytoprotect 2%[10 µM], HTT aggregate -7%, PNC inhibitor 29 and HPGD inh -7%.
`CC1=C(C(=O)Nc2cccc(C)c2C)C(c2cccs2)NC(=S)N1` (configuration not stated) gave CBFb RUNX1 block -4%, ALDH1A1 block 0%, HTT cytoprotect 6%[10 µM], HTT aggregate -5%, PNC inhibitor inconclusive and HPGD inh -13%.
Screening CN1CCN(C2=CC3=CC(=C(C#N)C#N)CCC3CC2)CC1 (configuration not stated) returned CBFb RUNX1 block -24%, ALDH1A1 block inconclusive, HTT cytoprotect -12% and HTT aggregate 0.32µM*.
COc1cccc(/C=N/NC(=O)c2cc3c(OC)c(OC)ccc3[nH]2)c1OC was read as CBFb RUNX1 block 0%, ALDH1A1 block inconclusive, HTT cytoprotect 2%[0.074 µM], HTT aggregate -27%, PNC inhibitor -84* and HPGD inh inconclusive.
`CSCC[C@H](NC(=O)[C@H](CC(C)C)NC(=O)CNC(=O)[C@@H]1CCCN1C(=O)[C@H](Cc1ccccc1)NC(=O)[C@H](Cc1ccccc1)NC(=O)[C@H](CC(=O)O)NC(=O)[C@H](Cc1cnc[nH]1)NC(=O)[C@H](CCSC)NC(=O)[C@@H](N)CC(=O)O)C(N)=O` gave CBFb RUNX1 block 20%.
